Activity calls are given as the source filed them. Rule for the calls: active = hit-call score of the fitted dose curve at least 0.9, where 1 is the maximum; inconclusive = response in the unintended direction; inactive = score below 0.9.
The compounds below were run on SERPINA7 (gene 6906) (assay: CCTE_GLTED_hTBG: CCTE's human Thyroxine-binding Globulin (TBG) Inhibition Assay, Great Lakes Toxicology and Ecology Division (GLTED) Lab (AID 2284343);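 note: active chemicals lower fluorescence versus DMSO baseline by displacing probe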).
Description: CCTE_GLTED_hTBG is a cell-free, single-readout assay designed to test the chemicals' ability to displace T4 from the human thyroxine-binding globulin (TBG) protein. TBG is incubated in presence of test chemical for 2 hours during which disrupting chemicals displace ANSA from the TBG protein. Results read fluorescence at 380 excitation and 475 emission.CCTE_GLTED_hTBG is the assay component measured from the CCTE_GLTED_hTBG assay. It is designed to make measurements of fluorescent polarization, using a form of binding reporter, as detected with Fluorescence signals by Fluorescence technology.Data from the assay component CCTE_GLTED_hTBG was analyzed at the assay endpoint CCTE_GLTED_hTBG in the positive analysis fitting direction relative to DMSO as the negative control and baseline of activity. Using a type of binding reporter, loss-of-signal activity can be used to understand a chemical's ability to displace T4 from thyroxine-binding globulin. To generalize the intended target to other relatable targets, this assay endpoint is annotated to the 'transporter' intended target family, where the subfamily is 'hormone carrier protein'.
Human transthyretin (TTR) assay, developed at Great Lakes Toxicology and Ecology Division (GLTED) within the EPA's Center for Computational Toxicology and Exposure (CCTE), is designed to test the chemicals' ability to displace T4 from the TTR protein. TTR (0.5uM) is incubated in presence of test chemical for 2 hours during which disrupting chemicals displace ANSA from the TTR protein. Results read fluorescence at 380 excitation and 475 emission.

SMILES	AC50
CN(C)c1ccc(C(=C2C=CC(=[N+](C)C)C=C2)c2ccc(N(C)C)cc2)cc1	50 µM (active)
CCCCCCCCOc1ccc(C(=O)c2ccccc2)c(O)c1	39.1 µM (active)
NC(=O)c1nc(-c2cccc(-c3cc(F)ccc3OCC(F)(F)C(F)(F)F)c2)n[nH]1	3.35 µM (active)
CC(C)(c1cc(Br)c(O)c(Br)c1)c1cc(Br)c(O)c(Br)c1	2.16 µM (active)
CC/C(=C(/CC)c1ccc(O)cc1)c1ccc(O)cc1	1.87 µM (active)
O=C(O)Cn1c(=O)n(Cc2ccc(Br)cc2F)c(=O)c2ccc(Cl)cc21	18.1 µM (active)
CCCCCc1ccc(N)cc1	29.9 µM (active)
Cc1oc2c(NC(=O)c3c(Cl)cccc3Cl)cccc2c1C(C)(C)O	13.6 µM (active)
CCCCCCCCOC(=O)c1cc(O)c(O)c(O)c1	3.42 µM (active)
O=C(O)Cc1cc(I)c(Oc2ccc(O)c(I)c2)c(I)c1	0.0733 µM (active)

Source: PubChem BioAssay (EPA / NIEHS)
